# Experimental data reported in the supplement of paper PMC6555819.
# Key:
# Experiment in all cases: PBM binding z-score (relative to random genomic background probes); higher = stronger binding; sequences stand for … in GC…GCGATTGACAGCGTAGAATGAAGG
# [1] = test system: FXR:RXRa (NR concentration 270 nM, RXRa partner concentration 90 nM)
# How it was run: (§1)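 Ligand-free nuclear receptor dimers were bound for 1 h to custom Agilent 4×180K protein-binding microarrays. Detection used antibodies against each partner (one per run). Binding z-scores rest on regression-normalized fluorescence, with random background probes as the reference.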
# [2] = test system: LXRa:RXRa (NR concentration 270 nM, RXRa partner concentration 90 nM)
# How it was run: as §1
# [3] = test system: LXRa homodimer (NR concentration 270 nM)
# How it was run: as §1
# [4] = test system: LXRb:RXRa (NR concentration 270 nM, RXRa partner concentration 90 nM)
# How it was run: as §1
# [5] = test system: LXRb homodimer (NR concentration 270 nM)
# How it was run: as §1
# [6] = test system: PPARa:RXRa (NR concentration 270 nM, RXRa partner concentration 90 nM)
# How it was run: as §1
# [7] = test system: PPARg:RXRa (NR concentration 180 nM, RXRa partner concentration 90 nM)
# How it was run: as §1
# [8] = test system: PPARg:RXRa 270nM:90nM, anti-RXR (NR concentration 270 nM, RXRa partner concentration 90 nM)
# How it was run: as §1
# [9] = test system: PPARg:RXRa 30nM:10nM, anti-RXR (NR concentration 30 nM, RXRa partner concentration 10 nM)
# How it was run: as §1
# [10] = test system: PPARg:RXRa 90nM:30nM, anti-RXR (NR concentration 90 nM, RXRa partner concentration 30 nM)
# How it was run: as §1
# [11] = test system: PPARg:RXRa DBDmut IVT, anti-RXR (DBD mutation: RXRa K156A/R161A, NR concentration 270 nM, RXRa partner concentration 90 nM)
# How it was run: as §1
# [12] = test system: PPARg:RXRa IVT, anti-PPARg (NR concentration 270 nM, RXRa partner concentration 90 nM)
# How it was run: as §1
# [13] = test system: PPARg DBDmut:RXRa IVT, anti-PPARg (DBD mutation: PPARg1 K132A/R137A, NR concentration 270 nM, RXRa partner concentration 90 nM)
# How it was run: as §1
# [14] = test system: PPARg DBDmut IVT, anti-PPARg (DBD mutation: PPARg1 K132A/R137A, NR concentration 270 nM)
# How it was run: as §1
# [15] = test system: PPARg homodimer (NR concentration 180 nM)
# How it was run: as §1
# [16] = test system: PXR:RXRa (NR concentration 270 nM, RXRa partner concentration 90 nM)
# How it was run: as §1
# [17] = test system: PXR homodimer (NR concentration 270 nM)
# How it was run: as §1
# [18] = test system: RARa:RXR (NR concentration 270 nM, RXRa partner concentration 90 nM)
# How it was run: as §1
# [19] = test system: RARa homodimer (NR concentration 270 nM)
# How it was run: as §1
# [20] = test system: RARb:RXRa (NR concentration 270 nM, RXRa partner concentration 90 nM)
# How it was run: as §1
Sequence,PBM binding z-score [1],PBM binding z-score [2],PBM binding z-score [3],PBM binding z-score [4],PBM binding z-score [5],PBM binding z-score [6],PBM binding z-score [7],PBM binding z-score [8],PBM binding z-score [9],PBM binding z-score [10],PBM binding z-score [11],PBM binding z-score [12],PBM binding z-score [13],PBM binding z-score [14],PBM binding z-score [15],PBM binding z-score [16],PBM binding z-score [17],PBM binding z-score [18],PBM binding z-score [19],PBM binding z-score [20]
TGTCAAAGTTCCAAGGTAACGTAAGTATCCACAC,0.32,0.139,-0.0669,0.284,0.0682,0.321,0.758,1.18,0.448,1.04,-0.29,1.18,0.991,0.288,0.137,0.082,0.35,0.56,0.373,0.659
TGTCAAAGATCAAAGGTAACGTAAGTATCCACAC,1.19,1.08,-0.325,1.32,-0.103,2.73,4.17,4.22,2.19,3.68,-0.516,2.24,1.24,1.01,0.484,1.26,-0.19,2.22,0.426,1.02
GCTATGAGTTGAAAGGGCAACCGAATGATTCTCG,1.13,1.19,-0.0384,1.24,-0.412,3.11,2.75,3.86,1.58,3.23,0.245,0.754,0.0157,-0.588,0.982,1.62,-0.0077,2.66,0.195,2.45
TAGCCTAGGTCATTCAGAGGCCAGTATAGAAAGC,4.56,3.63,0.829,2.82,0.598,3.63,2.34,2.29,0.542,1.47,1.43,2.85,0.547,0.364,2,2.58,-0.166,3.25,-0.206,4.09
ATCTCTAGGTTACCAAGTTCAGTGAATGCCGAAC,0.872,1.95,1.86,1.47,1.16,2.15,1.82,1.97,0.559,0.955,4.8,4.07,1.25,1.33,1.15,3.34,4.37,1.46,1.16,2.31
CGAACTAGGTCAGAACAGGGCAGTGAAGGATGAT,1.43,0.861,-0.154,0.436,-0.443,3.09,5.03,4.3,1.73,3.33,7.23,7.22,1.72,-0.191,1.19,1.26,0.00717,0.81,0.0682,3.15
CGTCCAAGGTCAAGGTCAGGGAAAGAGACTCGAA,7.19,5.97,1.22,4.87,0.963,6.11,6.41,7.28,3.93,5.91,4.11,5.09,0.821,-0.224,4.18,5.28,1.82,5.45,2.88,5.72
CCGACTGGGGCAGAAAGGTTCCCATACCATCCGG,-0.722,-0.705,-0.526,-0.996,-1.27,-0.271,0.412,0.198,-0.842,-0.499,1.45,0.893,-0.887,-1.78,-0.509,-0.725,-0.638,-0.53,-0.395,0.328
TCTGCTAGGTCAGTTGGTCAGCTCACGAGCTGCC,1.02,0.925,-0.62,0.62,0.255,1.53,0.508,1.87,1.28,1.87,3.21,3.07,0.484,0.713,-0.202,0.341,-1.06,0.601,-1.19,3.18
ATATGTAGGTTAAGGGTCCTTCAGGTTGGTTCGC,0.735,1.21,0.278,1.18,0.267,4.59,8.87,8.11,8.31,9.26,7.65,7.29,1.78,0.916,2.1,1.1,0.435,1.23,0.703,1.24
ACTAGTTGGTCAGCTCAGGTCACACACAATTCGG,1.73,1.66,1.68,1.95,0.675,2.03,1.04,0.796,-0.0327,0.521,1.24,2.1,0.448,1.3,1.64,3.54,0.961,2.58,1.11,2.7
CCTTACGGGTCACCAGGTTATAGCACGACGAGCG,5.57,4.07,0.342,3.43,0.0793,5.41,6.15,6.21,2.59,4.99,3.46,5.18,0.0764,-0.404,2.34,3.72,-0.0319,4.62,1.27,4.27
CAAACTAGGTCAAGGTCAACGTCGGTTTGTGCCA,6.57,5.33,3.32,4.35,0.922,6.21,9.59,8.11,6.56,8.58,8.4,8.81,6.29,2.23,4.73,5.27,1.97,5.42,2.12,5.36
ACTATGAGTTGAGACGAGGGCAACCGATAGGTTG,1.25,0.578,-0.194,0.311,-0.0217,0.709,0.835,0.44,0.0728,0.0976,-0.225,0.397,0.408,-0.21,0.118,3.34,0.321,1.23,-0.00647,1.32
